{"source": "paper PMC4336329", "about": "(PLoS ONE, 2015)", "note": "Out of some 310,000 compounds screened, about 14,000 (4.5%) showed an effect of 50% or more. Effects have a minus sign here. The entries come from a sample that favours strong results as a whole.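 Also: peak tail current of the secondary pulse compared with the same well before compound.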", "data": [{"biological_target": "human ether-à-go-go-related gene (hERG) potassium channel (human, UniProt Q12809)", "sequence (Q12809 whole entry, looked up)": "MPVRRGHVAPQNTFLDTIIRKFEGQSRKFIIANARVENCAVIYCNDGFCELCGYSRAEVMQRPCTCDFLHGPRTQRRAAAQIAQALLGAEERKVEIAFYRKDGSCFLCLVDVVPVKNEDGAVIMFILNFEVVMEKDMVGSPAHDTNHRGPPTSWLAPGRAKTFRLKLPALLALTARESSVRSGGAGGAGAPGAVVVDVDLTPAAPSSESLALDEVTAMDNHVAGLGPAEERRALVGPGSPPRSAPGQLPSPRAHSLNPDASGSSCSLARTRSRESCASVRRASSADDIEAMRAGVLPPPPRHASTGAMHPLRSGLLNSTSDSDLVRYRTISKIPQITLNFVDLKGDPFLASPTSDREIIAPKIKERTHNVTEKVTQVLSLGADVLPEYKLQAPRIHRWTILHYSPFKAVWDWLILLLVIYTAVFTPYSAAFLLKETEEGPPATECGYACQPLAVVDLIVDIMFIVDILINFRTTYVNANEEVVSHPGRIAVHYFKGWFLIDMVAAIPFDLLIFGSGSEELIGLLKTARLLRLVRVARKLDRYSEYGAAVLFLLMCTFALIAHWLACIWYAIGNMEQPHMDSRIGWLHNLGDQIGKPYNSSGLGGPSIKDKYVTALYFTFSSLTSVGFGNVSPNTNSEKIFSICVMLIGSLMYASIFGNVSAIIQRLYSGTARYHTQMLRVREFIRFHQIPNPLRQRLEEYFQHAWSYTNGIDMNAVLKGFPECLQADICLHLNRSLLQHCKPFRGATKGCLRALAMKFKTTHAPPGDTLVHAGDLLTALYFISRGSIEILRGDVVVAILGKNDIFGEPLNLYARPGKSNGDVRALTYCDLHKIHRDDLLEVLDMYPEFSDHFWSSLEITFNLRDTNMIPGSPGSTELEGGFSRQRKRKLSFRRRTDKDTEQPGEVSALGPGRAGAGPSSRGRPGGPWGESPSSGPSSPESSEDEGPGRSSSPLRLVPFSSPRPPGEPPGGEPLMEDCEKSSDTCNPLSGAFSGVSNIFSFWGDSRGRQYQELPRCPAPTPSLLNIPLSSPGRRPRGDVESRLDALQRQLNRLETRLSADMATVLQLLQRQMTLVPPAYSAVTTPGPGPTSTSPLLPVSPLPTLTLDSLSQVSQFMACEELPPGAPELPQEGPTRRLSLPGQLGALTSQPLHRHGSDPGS", "experiment": "primary screen, population patch clamp on CHO cells stably expressing hERG; higher = less effect of the substance", "units": {"hERG current change (%, negative = inhibition) at 10uM": "%"}, "values": [{"smiles": "COC(=O)c1sccc1Oc1ccc(F)cc1[N+](=O)[O-]", "hERG current change (%, negative = inhibition) at 10uM": 1.74}, {"smiles": "CC1CCCN(C(=O)c2ccc([N+](=O)[O-])o2)C1", "note": "(stereo not drawn)", "hERG current change (%, negative = inhibition) at 10uM": 21.6}, {"smiles": "Cc1cc(Cl)nc(-n2nc(C)cc2C)n1", "hERG current change (%, negative = inhibition) at 10uM": 2.6}, {"smiles": "CN(C)S(=O)(=O)c1ccc(N2CCCC2)c(C(=O)Nc2ccc(N3CCOCC3)cc2)c1", "hERG current change (%, negative = inhibition) at 10uM": -7.91}, {"smiles": "COc1cccc(C2=CC(c3cccs3)n3nnnc3N2)c1", "note": "(stereo not drawn)", "hERG current change (%, negative = inhibition) at 10uM": 14.5}, {"smiles": "O=C(NCCCn1ccnc1)C(=O)Nc1ccccc1", "hERG current change (%, negative = inhibition) at 10uM": 11.8}, {"smiles": "O=C(NCCCN1CCN(c2cccc(Cl)c2)CC1)C1(S(=O)(=O)c2ccc(Cl)cc2)CC1", "hERG current change (%, negative = inhibition) at 10uM": -71}, {"smiles": "Cc1cc(C)c2nc(N3CCCC(C(=O)N4CCC(C(N)=O)CC4)C3)sc2c1", "note": "(stereo not drawn)", "hERG current change (%, negative = inhibition) at 10uM": -19.3}, {"smiles": "CCCCOc1cccc(C(=O)Nc2ccc(NC(=O)c3ccco3)cc2)c1", "hERG current change (%, negative = inhibition) at 10uM": 8.63}, {"smiles": "Cc1ccc(C(=O)C[n+]2cccc3ccccc32)cc1.[Br-]", "hERG current change (%, negative = inhibition) at 10uM": -9.35}, {"smiles": "COc1ccccc1C(CCNCc1ccccc1)c1ccc(OC(C)C)cc1", "note": "(stereo not drawn)", "hERG current change (%, negative = inhibition) at 10uM": -59.3}, {"smiles": "CN1CCN(C2Cc3ccc(F)cc3Sc3cc(F)c(Cl)cc32)CC1.CS(=O)(=O)O.O", "note": "(stereo not drawn)", "hERG current change (%, negative = inhibition) at 10uM": -77.3}, {"smiles": "CCOc1cc(C(=S)N2CCCC2)ccc1OC(=O)Cc1ccc(F)cc1", "hERG current change (%, negative = inhibition) at 10uM": 7.36}, {"smiles": "CCCNC(=O)c1onc(CSc2ccc(F)cc2)c1C(=O)NCC1CC1", "hERG current change (%, negative = inhibition) at 10uM": -62.7}, {"smiles": "COc1ccc(NC(=O)CN2CCN(CC(=O)Nc3ccc(F)cc3)CC2)cc1Cl", "hERG current change (%, negative = inhibition) at 10uM": -80.5}, {"smiles": "O=C(CCn1nnc2ccccc21)N1CCC(O)(c2cccc(F)c2)CC1", "hERG current change (%, negative = inhibition) at 10uM": 4.12}, {"smiles": "Cc1nc(SCC(=O)N2CCOCC2)c2c(C)c(C)sc2n1", "hERG current change (%, negative = inhibition) at 10uM": 1.76}, {"smiles": "COc1ccc(-n2c(O)c(C(C)=NCCc3c[nH]c4ccccc34)c(=O)[nH]c2=O)cc1", "hERG current change (%, negative = inhibition) at 10uM": 14.6}, {"smiles": "CCN(CC)CCn1c(C)nc2c(sc3nc4c(cc32)COC(C)(C)C4)c1=O", "hERG current change (%, negative = inhibition) at 10uM": -22.3}, {"smiles": "Cc1cc2cc(CCNC(=O)CC(C)(C)C)c(=O)[nH]c2cc1C", "hERG current change (%, negative = inhibition) at 10uM": 7.53}, {"smiles": "Cc1noc(C)c1CSCC(=O)Nc1cc(C(F)(F)F)ccc1N1CCOCC1", "hERG current change (%, negative = inhibition) at 10uM": -37.9}, {"smiles": "CCOC(=O)c1[nH]c(Cc2[nH]c(C(=O)OCC)c(C)c2CCC(=O)OC)c(CCC(=O)OC)c1C", "hERG current change (%, negative = inhibition) at 10uM": 3.71}, {"smiles": "COc1cc(Nc2ccc(S(=O)(=O)N3CCN(C)CC3)cc2[N+](=O)[O-])cc(OC)c1", "hERG current change (%, negative = inhibition) at 10uM": -28.6}, {"smiles": "CCC(C)C(NC(=O)OCc1ccccc1)C(=O)OCN1C(=O)c2ccccc2C1=O", "note": "(stereo not drawn)", "hERG current change (%, negative = inhibition) at 10uM": -2.01}, {"smiles": "COc1cccc(NC(=O)CCCCCN2C(=O)[C@@H]3Cc4ccccc4CN3C2=O)c1", "hERG current change (%, negative = inhibition) at 10uM": -37.7}, {"smiles": "Cl.N#C/C=C/N1CCN(Cc2ccc3c(c2)OCO3)CC1", "hERG current change (%, negative = inhibition) at 10uM": 1.29}, {"smiles": "CC[C@@H](C)[C@H](NC(=O)Cc1c(C)c2cc3c(C)coc3c(C)c2oc1=O)C(=O)O", "hERG current change (%, negative = inhibition) at 10uM": 6.21}, {"smiles": "CC(C)(C)c1ccc(C(=O)Oc2ccc3c(c2)OCC3=O)cc1", "hERG current change (%, negative = inhibition) at 10uM": 2.55}, {"smiles": "N/C(=N\\OC(=O)/C=C/c1ccccc1)c1cccnc1", "hERG current change (%, negative = inhibition) at 10uM": -5.4}, {"smiles": "COCc1c(C(=O)Nc2ccc3nc(N4CCOCC4)sc3c2)oc2ccccc12", "hERG current change (%, negative = inhibition) at 10uM": -31.2}, {"smiles": "O=C(CCN1CCN(C/C=C/c2ccccc2)CC1)Nc1ccc(Cl)cc1", "hERG current change (%, negative = inhibition) at 10uM": -78.2}, {"smiles": "Cc1cccc(C(=O)N2N=C(c3ccc(NS(C)(=O)=O)cc3)CC2c2cccs2)c1", "note": "(stereo not drawn)", "hERG current change (%, negative = inhibition) at 10uM": -8.44}, {"smiles": "COc1ccc(/C=N/n2cncn2)cc1Cn1cc([N+](=O)[O-])cn1", "hERG current change (%, negative = inhibition) at 10uM": -32.1}, {"smiles": "CCOC(=O)c1c(NC(=O)c2ccco2)n(C2CCCCC2)c2nc3ccccc3nc12", "hERG current change (%, negative = inhibition) at 10uM": -35.6}, {"smiles": "CCOC(=O)Nc1ccc2nc(N3CCCCCC3)sc2c1", "hERG current change (%, negative = inhibition) at 10uM": -50.6}, {"smiles": "O=C(NC1CC1)c1ccc(F)cc1Cl", "hERG current change (%, negative = inhibition) at 10uM": 21}, {"smiles": "CC(C)c1ccc(NC(=O)CSc2ncccc2C(=O)Oc2cccc([N+](=O)[O-])c2)cc1", "hERG current change (%, negative = inhibition) at 10uM": 8.39}, {"smiles": "COC(=O)C1Cc2c([nH]c3ccccc23)C(C)N1", "note": "(stereo not drawn)", "hERG current change (%, negative = inhibition) at 10uM": -9.61}, {"smiles": "COc1ccc(C(=O)O)cc1S(=O)(=O)NCc1cccnc1", "hERG current change (%, negative = inhibition) at 10uM": 19.4}, {"smiles": "CN1CCN(C(=O)/C=C/c2ccc([N+](=O)[O-])cc2)CC1", "hERG current change (%, negative = inhibition) at 10uM": -67}, {"smiles": "Cc1cc(N2CCN(c3nc(-c4ccccc4)cs3)CC2)c2ccccc2n1", "hERG current change (%, negative = inhibition) at 10uM": -23.3}, {"smiles": "Cc1ccc(C(C#N)c2ccc3c(C(F)(F)F)cc(C(F)(F)F)nc3n2)cc1", "note": "(stereo not drawn)", "hERG current change (%, negative = inhibition) at 10uM": 11.1}, {"smiles": "O=C(NCc1ccc2c(c1)OCO2)C1CC(=O)N(c2ccc(F)cc2)C1", "note": "(stereo not drawn)", "hERG current change (%, negative = inhibition) at 10uM": -29.9}, {"smiles": "CCOC(=O)C1(CC2CC2)CCN(Cc2cn[nH]c2-c2ccccc2)CC1", "hERG current change (%, negative = inhibition) at 10uM": -79.5}, {"smiles": "COc1ccc(-c2nc3ccccc3c(=O)n2CCOc2cccc(C)c2C)cc1", "hERG current change (%, negative = inhibition) at 10uM": 15}, {"smiles": "COc1ccc(C(=S)N2CCOCC2)cc1OC(=O)c1cc(OC)c(OC)c(OC)c1", "hERG current change (%, negative = inhibition) at 10uM": 16.2}, {"smiles": "O=C(CNC(=O)/C(=C/c1ccccc1)NC(=O)c1ccc(Br)cc1)OCc1ccccc1", "hERG current change (%, negative = inhibition) at 10uM": -64}, {"smiles": "CSCc1ccc(C(=O)NC2CC(C)(C)Cc3c2cnn3-c2ccc(F)cc2)o1", "note": "(stereo not drawn)", "hERG current change (%, negative = inhibition) at 10uM": -56.5}, {"smiles": "Cc1nn(CC(=O)NCCCN2CCN(Cc3ccccc3)CC2)c(=O)c2cc(-c3ccccc3)nn12", "hERG current change (%, negative = inhibition) at 10uM": -70.1}, {"smiles": "Cc1cnnn1-c1ccc([N+](=O)[O-])cc1", "hERG current change (%, negative = inhibition) at 10uM": 23.5}, {"smiles": "O=C(NCCn1ccc2ccccc21)c1cccc([N+](=O)[O-])c1", "hERG current change (%, negative = inhibition) at 10uM": -16.9}]}]}
